# The campaign covered roughly 69,000 compounds. About 8,600 (12%) showed an effect of 50% or more. This is one part of a sample in which strong results are shown more often than they occur.
# Test system: Plasmodium berghei
# Experiment: Screen against P. berghei liver stage (PbLuc), transformed with Luciferase, at 10uM
# Assay type: functional, HepG2
# Details: tested at 10 uM
row,SMILES,INHIBITION [%]
1,CC(C)n1ccnc1CN1CCOC(CC2CCCCC2)C1 (configuration not stated),50
2,COCCN1CCN(CC(=O)N(C)Cc2ccsc2)CC1,65.7
3,CS(=O)(=O)NCC(Cc1cccc(F)c1)N1CCNC1=O (configuration not stated),15.7
4,Cc1nn(-c2ccccc2)cc1C(=O)N1CCCN2CCCC2C1 (configuration not stated),51.3
5,Cc1cc(C(F)(F)F)nn1CCCNC(=O)C1CCCC1,43.2
6,c1coc(CN2C[C@@H]3CCCO[C@@H]3[C@H](N3CCCC3)C2)c1,24.5
7,Cc1cc(C(=O)N2C[C@@H](C(=O)O)[C@H](C(C)C)C2)cs1,46.1
8,Cn1ccc(C(=O)NCc2cccc(NC(=O)C3CCC3)c2)cc1=O,61.1
9,CCS(=O)(=O)NCCN1CCN(C(C#N)c2ccccc2)CC1 (configuration not stated),19.4
10,O=C(Nc1cnn(Cc2ccccc2)c1)N1CCN(CCO)CC1,-26.8
11,Cc1noc(C)c1CNCc1c(C(C)C)nn(C)c1N1CCOCC1,34.5
12,Cc1cc(C)c(CNC(=O)NC2CCOCC2)c(=O)[nH]1,27.7
13,Cc1ccc(CN2C[C@@H]3COC[C@H](C(=O)N4CCCCO4)[C@@H]3C2)o1,14.8
14,Cn1cc(C(=O)NC[C@H]2OC[C@@H]3CCN(C4CCOCC4)C[C@@H]32)cn1,45.8
15,O=C(Nc1cccnc1)NC(CCCO)c1ccccc1 (configuration not stated),14.1
16,CN(C)Cc1nc(C(C)(C)NC(=O)c2ccnn2C)no1,57.6
17,CN(CC(=O)N1CCOCC(CO)C1)Cc1ccccn1 (configuration not stated),19.5
18,CC(=O)c1sc(Nc2ccc(Cl)cn2)nc1C,-9.27
19,Cc1cc(C)n(CCCNC(=O)[C@@H](C)NC(=O)OC(C)(C)C)n1,15.8
20,CN1C[C@@H](C(=O)N(C)C)[C@@]2(CCc3ccccc3C(=O)N2)C1,4.41
21,Cc1c(C(=O)NC(C)C)nnn1-c1cccc(C(F)(F)F)c1,15.2
22,Cc1cccc(CN2CCc3ncnc(N4CCOCC4)c3CC2)n1,-9.86
23,O=C(CC1CC1)N1CCC2(CCCN(c3ncccn3)C2)CC1,52

row,SMILES,INHIBITION [%]
1,Cc1cn2c(n1)CCC(NC(=O)CCCOCc1ccccc1)C2 (configuration not stated),53.4
2,COc1ccccc1C1CCN(c2ccc3cc[nH]c3n2)CC1,88.2
3,COC(=O)c1cc(CN2CCN(c3ncccc3C)CC2)ccc1O,71
4,CN1CCN(C(=O)C2SCCc3sccc32)CC1 (configuration not stated),39.7
5,Cc1ccc(S(=O)(=O)N2CCc3ccc(F)cc32)cc1C(=O)O,-3.2
6,Cc1csc(N2CCN(C(=O)CCCNc3ncccn3)CC2)n1,26.4
7,CC(C)c1nc(CN(C)C(=O)c2ccc3c(c2)OCC(=O)N3)cs1,-19.9
8,COc1cccc(CNCc2c(C)nc3sc(C)cn23)c1OC,66.4
9,Cc1cc(N(Cc2ccon2)S(C)(=O)=O)ccc1Br,-22.6
10,Cc1cc(C)c2nc(CN3CCOCC(O)C3)cc(O)c2c1 (configuration not stated),17.6
11,CC(C)(C)n1cc(C(=O)N2CCN(Cc3ccccc3F)CC2)cn1,71.4
12,Fc1ccc(CCN2CCC(c3nnc(-c4cccnc4)o3)CC2)cc1,35.3
13,CC(=O)Nc1nc(C(=O)N2CCCCC2Cn2cccn2)cs1 (configuration not stated),-27.8
14,CSC1(CNC(=O)N(C)Cc2sccc2C)CCOCC1,43.4
15,CC(NCc1cccc(S(=O)(=O)N(C)C)c1)c1cccnc1 (configuration not stated),21.9
16,CC(C)CNC(=O)CNC(=O)NC(c1nccs1)C1CC1 (configuration not stated),8.59
17,CC(C)N1CCC(CNC(=O)CCc2cc(F)ccc2F)C1 (configuration not stated),-20.3
18,CN(Cc1nc2ccccc2c(=O)[nH]1)C[C@@H]1CCCN2CCCC[C@H]12,42.6
19,COc1cccc(CC(=O)N2CC[C@@H]3[C@H](CC2)N(C)CCS3(=O)=O)c1,45.4
20,CCc1nc(CN2CCCC(NCc3cc(C)no3)C2)no1 (configuration not stated),29.5
21,Cn1ccnc1CN1C[C@H](N2CCOCC2)[C@@H]2OCCC[C@@H]21,37.8
22,N#Cc1ccc(C(=O)N(Cc2ccncc2)C2CC2)cc1,-19.4
23,O=C(Nc1ccnn1Cc1ccccc1Cl)C1CCS(=O)(=O)C1 (configuration not stated),-4.12

row,SMILES,INHIBITION [%]
1,CNC(=O)[C@H]1C[C@H]2OCC[C@H]2N(CCOc2ccc(Cl)cc2)C1,-52.3
2,O=C(NCCCn1nc2ccccn2c1=O)NC(C1CC1)C1CC1,16.3
3,CCOc1ncccc1NC(=O)NC1CCN(C(C)=O)CC1,5.7
4,CCC(C)[C@H](N)c1nnc(SCC(=O)Nc2ccc(Br)cc2)o1 (some centres not stated),41.1
5,Cc1nccc(N[C@H]2CN(CCC(=O)NC3CCCC3)C[C@@H]2C2CC2)n1,26.5
6,CN(C)C1COC2(CCN(C(=O)c3cccc(Cl)c3)CC2)C1 (configuration not stated),-9.74
7,COCCN(C/C=C/c1ccccc1)Cc1ccccn1,27.8
8,CC(CN1CCOCC1)NC(=O)N1CCCC1 (configuration not stated),-15
9,CC(=O)N1CCOC(c2cncc(CCC(N)=O)n2)C1 (configuration not stated),10.9
10,Cc1cc(C)n(C2CN(CC(=O)N(C)Cc3ccc(C)o3)C2)n1,71.9
11,CCOc1ccc(Br)cc1S(=O)(=O)N(CC)Cc1ccc(N(C)C)cc1,61.5
12,O=C1CC2(CCCCN2C(=O)Cc2ccccc2)CN1c1cccnc1 (configuration not stated),70.1
13,CN(C)C(=O)N1C[C@H]2CCC[C@@]2(COc2ccccn2)C1,-9.67
14,CC(=O)N1CCN([C@@H]2CCC[C@@H](N(C)C(=O)C3CC3)[C@H]2O)CC1,45.6
15,CC(C)(C)CC(=O)N1[C@@H](c2ccco2)[C@@H](CO)C[C@]12CCCCNC2=O,22.2
16,Cc1nc(C2CCCN2Cc2cc(Cl)c3c(c2)OCCCO3)no1 (configuration not stated),52.2
17,Cc1ccc(OCC(=O)NC2(C#N)CCSCC2)cc1C,41.4
18,CCSCCNc1nc(-c2ccccn2)nc2c1c(C)nn2C,51.3
19,CCCc1csc(-c2ccc(S(C)(=O)=O)cc2)n1,-39.1
20,COC1(CNC(=O)c2ccsc2)CCSC1 (configuration not stated),5.91
21,CCc1ccc(C(=O)O)cc1S(=O)(=O)Nc1ccc(=O)n(C)c1,9.16
22,COCCN1CCC1c1cc(N)nc(C)n1 (configuration not stated),26.7
23,Cn1cccc1C(=O)NCc1cn2c(n1)CN(CC1CCOCC1)CC2,-4.88

row,SMILES,INHIBITION [%]
1,O=C(CCc1c(F)cccc1F)NS(=O)(=O)c1ccc2c(c1)OCCO2,0.914
2,CN(C)C(=O)c1nnn(-c2ccc(Br)cc2)n1,28.4
3,CN(C)S(=O)(=O)c1ccc(-c2nc(C#N)c(NC(C)(C)C)o2)o1,16
4,CN1CCOC(CNCc2coc(-c3ccc(Cl)cc3)n2)C1 (configuration not stated),33.7
5,CCc1nc(CN(C)C2CCCN(c3cccnn3)C2)no1 (configuration not stated),14.1
6,COc1cc(CN(C)[C@@H]2COC[C@H]2c2ccc(F)cc2)cc(OC)c1,10.635
7,CCOCCN1CCN(CC(O)c2ccc(F)cc2)CC1 (configuration not stated),37.9
8,Cc1ccc(S(=O)(=O)N2CCOCC2C(N)=O)c(F)c1 (configuration not stated),27.4
9,O=C(c1cncc(Br)c1)N1CCCc2ccc(F)cc21,67.4
10,c1cncc(N2CCCn3nnc(CN4CCOCC4)c3C2)c1,7.67
11,CNC(=O)[C@@H](c1ccccc1OC)N1CCC[C@H]1C(=O)NC1CC1,35.4
12,CN(Cc1ccncc1)C(=O)CCNS(=O)(=O)c1cccnc1,20.9
13,COc1cc(N2CC[C@@H](O)[C@@H]2Cc2ccccc2)ncn1,92.8
14,CN1CCCC1CNC(=O)CCCOc1cccc(Br)c1 (configuration not stated),9.383
15,CC(C)N(C)Cc1cncc2c1CCN(C1CCOCC1)C2,25.6
16,O=C(NC[C@]12COC[C@H]1CN(Cc1nccs1)C2)c1ccsc1,7.31
17,CNC(=O)Cc1ccccc1NC(=O)C1CCCC1,42.6
18,CCOC1CCN(C(=O)NCc2ccc(C(=O)N(C)C(C)C)cc2)CC1,27.6
19,NC(=O)COc1ccc(CNCc2cc(F)ccc2F)cc1,1.56
20,CS(=O)(=O)CCn1ccc(NC(=O)Cc2cccc(Cl)c2)n1,16.5
21,CC(=O)N(Cc1noc(C)n1)C1CCN(Cc2ncc(C(C)C)o2)C1 (configuration not stated),11.6
22,CCn1cc(CNc2ccc(N(C)CCOC)cn2)cn1,57.2
23,CCN(CC)C(=O)[C@@H]1C[C@@H](N)CN1c1nc(N(C)C)nc(C)c1C,62.6

row,SMILES,INHIBITION [%]
1,Cc1cc(F)c(S(=O)(=O)NCC(C)(C)N)cc1F,37.6
2,Cn1nc(C(=O)NCCc2ccc(OC3CCCC3)cc2)ccc1=O,35.5
3,NC(=O)CN1CCCC(c2nccnc2Oc2cccc(F)c2)C1 (configuration not stated),-39.4
4,CSc1nccn1-c1cccc(C(=O)NCCC(=O)NC(C)C)c1,15.5
5,Cc1cc(C)c2c(C(=O)N(C)C)cc(-c3cnc(N)nc3)nc2c1,5.91
6,CCCOC(=O)N1CCn2nc(-c3nc4ccccc4n3C)cc2C1,61.1
7,Cc1ccc(N2CCCN(C(=O)CCCn3ccnc3C)CC2)nn1,7.18
8,CCS(=O)(=O)CC(=O)NCC1(c2c(F)cccc2F)CCCC1,57.4
9,Cc1cc(CN2CC[C@H]3C[C@@H](C)O[C@@H]3C2)no1,50.9
10,COc1ccc(OCc2nc(C(=O)N3CC[C@H](O)[C@@H](O)C3)co2)cc1,-38.2
11,Cc1ccc(CCC(C)NC2CCN(C(N)=O)CC2)cc1 (configuration not stated),-4.15
12,Nc1nc(SCc2ccc3c(c2)OCO3)ns1,-14.2
13,O=C(c1cnccn1)N1C[C@@H]2CCN(c3cccnc3)C[C@@H]2C1,41.6
14,CCc1cc(NCCCNS(C)(=O)=O)nc(-c2ccncc2)n1,15.2
15,c1cnc(N2CCC3(CCCN(Cc4ccncc4)C3)CC2)nc1,82.3
16,COc1ccc(NC2(C(=O)N3CCn4cncc4C3)CCCC2)cc1,18.5
17,Cn1cc(C2=CCN(CCCC(=O)Nc3ccc(C#N)cc3)CC2)cn1,50.4
18,Cc1nc(CN(C)C2CCN(CCCOc3ccccc3C)C2)no1 (configuration not stated),27.4
19,COc1ccc(Cl)cc1NCCC(=O)NCCNc1cnccn1,14.4
20,Cc1nccn1CCCC(=O)N1CCCN(c2cccnn2)CC1,10
